Source: PubChem BioAssay AID1159580 (chemical genetic matrix, 2015)
The campaign covered roughly 5,500 compounds. About 2,000 (36%) were called active. Roughly 18% stayed inconclusive and do not appear here. Rule as the data show it: active = normalized growth mostly below about 0.91 (no sharp cut-off); inconclusive = no clear call, values can overlap the other calls; inactive = mostly above about 0.92. The list shows a part of the results.

Experiment: chemical genetic growth profiling, strain panel (AID 1159580);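 also: tested at 20 µM; growth read once vehicle control cultures reached saturation at 30 °C; 1 = growth at the plate median or of vehicle wells; lower values mean less growth of the strain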
Conditions: growth OD
[1] = S. cerevisiae deletion strains, locus YAL013W, strain DEP1, active compounds read low
[2] = S. cerevisiae deletion strains, locus YDR150W, strain NUM1, active compounds read low
[3] = S. cerevisiae deletion strains, locus YJR075W, strain HOC1, active compounds read low
[4] = S. cerevisiae deletion strains, locus YMR307W, strain GAS1, active compounds read low
[5] = S. cerevisiae deletion strains, locus YPL055C, strain LGE1, active compounds read low
[6] = S. cerevisiae deletion strains, locus YPL241C, strain CIN2, active compounds read low

Measured: normalized growth

C[C@]12CCC3C(CC[C@H]4C[C@H](O)CC[C@]34C)C1CC[C@@H]2C(=O)CO (some centres undefined)
inactive: [1] 1.02 | S. cerevisiae deletion strains, locus YAL040C, strain CLN3, active compounds read low 1.08 | S. cerevisiae deletion strains, locus YCL061C, strain MRC1 (second series), active compounds read low 1.01 | [2] 1.03 | S. cerevisiae deletion strains, locus YDR363W, strain ESC2, active compounds read low 1.02 | S. cerevisiae deletion strains, locus YER002W, strain NOP16, active compounds read low 1.02 | [3] 1.06 | [4] 0.939 | S. cerevisiae deletion strains, locus YNL128W, strain TEP1, active compounds read low 1.02 | S. cerevisiae deletion strains, locus YNL175C, strain NOP13, active compounds read low 1.04 | S. cerevisiae deletion strains, locus YNL197C, strain WHI3, active compounds read low 1.02 | S. cerevisiae deletion strains, locus YNL224C, strain SQS1, active compounds read low 0.995 | S. cerevisiae deletion strains, locus YOR083W, strain WHI5 (second series), active compounds read low 1.01 | [5] 1.03 | [6] 1.03

CC12CCC3C(CC[C@H]4CC5(CCC34C)OCCO5)C1CCC2O (some centres undefined)
inactive: [1] 0.988 | S. cerevisiae deletion strains, locus YBR229C, strain ROT2, active compounds read low 1.01 | S. cerevisiae deletion strains, locus YDL101C, strain DUN1, active compounds read low 0.976 | [2] 0.912 | S. cerevisiae deletion strains, locus YEL061C, strain CIN8, active compounds read low 0.999 | S. cerevisiae deletion strains, locus YGR078C, strain PAC10, active compounds read low 0.968 | S. cerevisiae deletion strains, locus YHR030C, strain SLT2, active compounds read low 0.969 | S. cerevisiae deletion strains, locus YHR087W, strain rtc3, active compounds read low 1.02 | [3] 1 | S. cerevisiae deletion strains, locus YKL190W, strain CNB1, active compounds read low 1.03 | S. cerevisiae deletion strains, locus YLR058C, strain SHM2 (second series), active compounds read low 1.04 | S. cerevisiae deletion strains, locus YLR085C, strain ARP6, active compounds read low 1.03 | S. cerevisiae deletion strains, locus YML094W, strain GIM5, active compounds read low 0.98 | S. cerevisiae deletion strains, locus YMR219W, strain ESC1, active compounds read low 1 | S. cerevisiae deletion strains, locus YMR263W, strain SAP30, active compounds read low 0.992 | [4] 1.05 | S. cerevisiae deletion strains, locus YNL298W, strain CLA4 (second series), active compounds read low 0.945 | S. cerevisiae deletion strains, locus YNR030W, strain Alg12, active compounds read low 0.963 | [5] 0.98 | [6] 0.962 | S. cerevisiae deletion strains, locus YPR135W, strain CTF4, active compounds read low 0.832 | S. cerevisiae strains, strain wild type, active compounds read low 1.02
active: S. cerevisiae deletion strains, locus YCL061C, strain MRC1, active compounds read low 0.87 | S. cerevisiae deletion strains, locus YJL187C, strain SWE1, active compounds read low 0.92 | S. cerevisiae deletion strains, locus YJR043C, strain POL32, active compounds read low 0.877 | S. cerevisiae deletion strains, locus YLR039C, strain RIC1, active compounds read low 0.74 | S. cerevisiae deletion strains, locus YLR262C, strain YPT6, active compounds read low 0.625 | S. cerevisiae deletion strains, locus YNL153C, strain GIM3, active compounds read low 0.905 | S. cerevisiae deletion strains, locus YNL322C, strain KRE1, active compounds read low 1.08 [resistant]
